Measured values as given in PubChem BioAssay.

Test: binders of probe aHhip on microarray, primary screen, stem cell growth factor project, biochemical, small-molecule microarray, fluorescence 635/667 (AID 1087);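 further: score merges spot fluorescence at 667nm with spot signal to noise ratio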
Details: higher = more signal

Point of comparison: `C=CCCN(CC#C[C@H]1Oc2ccccc2S(=O)(=O)N2CCC[C@@H]12)S(=O)(=O)c1ccc(C)cc1`, composite z-score 0.0373. Against it:
- C=C(CCCC)/C(=C/C[C@H](OC(C)=O)c1ccc(CO)o1)c1cc(C(=O)OC)ccc1OC — lower, -0.0618
- CC(C)(C)OC(=O)CC[C@]1(C(=O)NCC(O)CO)N=C(c2ccc(OCCCO)cc2)O[C@H]1c1ccccc1CN=[N+]=[N-] (stereo not given in full) — lower, -0.0024
- COC(=O)[C@@]1(Cc2ccc(OC)cc2)[C@H]2c3cc(C(=O)N(C)C)n(Cc4ccc(OC)c(OC)c4)c3C[C@H]2CN1C(=O)c1ccccc1 — higher, 0.525
- [N-]=[N+]=NCc1ccccc1C[C@@]1(C(=O)NCc2ccccc2)N=C(c2ccc(OCCCO)cc2)O[C@@H]1c1ccccc1CN=[N+]=[N-] — higher, 0.553
- [N-]=[N+]=NCc1ccccc1[C@H]1OC(c2ccc(OCCCO)cc2)=N[C@@]1(Cc1ccccc1)C(=O)O — lower, -0.0994
- NC(=O)NCC#Cc1ccc2c(c1)[C@]1(C(=O)N2)[C@H](C(=O)NC[C@H](O)c2ccccc2)[C@H]2C(=O)O[C@H](c3ccccc3)[C@H](c3ccccc3)N2[C@@H]1c1ccccc1OCCO — lower, -0.0994
- C=C(C(=O)CC[C@H](OC(=O)c1cccnc1)c1ccccc1OCCO)C(C)C — lower, -0.204
- COc1ccc([Si](C)(C)[C@@H]2[C@@H](CCO)O[C@]3(C(=O)N(Cc4ccc(N5C(=O)c6cccc7cccc5c67)cc4)c4ccccc43)[C@H]2C)cc1 — lower, -0.189
- COc1ccc([Si](C)(C)[C@H]2[C@H](CCO)O[C@@]3(C(=O)N(Cc4ccccc4)c4ccc(N5C(=O)COc6ccccc65)cc43)[C@@H]2C)cc1 — higher, 0.357
- O=C1C2C=CC(C(O)c3ccccn3)N(Nc3ccccc3F)C2C(=O)N1c1ccccc1 (stereo not given) — lower, -0.0945
- CN(C)CCCC[C@@H]1NC(=O)[C@@H]2C[C@H](C(=O)NCCCCCN)[C@H](c3ccc(O)cc3)N2C1=O — lower, -0.0324
- O=C(NCC(O)CO)[C@@]1(Cc2ccccc2)COC(c2ccc(OCCCO)cc2)=N1 (stereo not given in full) — lower, -0.12
- CCOC(=O)N1C(c2ccc(OCCCO)cc2)=NC(C(=O)OC)N1C(=O)OCC (stereo not given) — lower, -0.347
- CO[C@H]1O[C@H](CO)[C@@H](OC(=O)Nc2cccc(F)c2)[C@H](OC(=O)Nc2ccccc2-c2ccccc2)[C@@H]1OC(=O)Nc1ccccc1-c1ccccc1 — lower, -0.374
- O=C1OCC=C[C@H]2OC34C=CCN(c5ccc6ccccc6c5)C(=O)[C@H]3N(CCO)C(=O)[C@@H]4[C@@H]12 (stereo not given in full) — lower, -0.27
- COc1cc2c(cc1O)C(c1ccc(CN3CCCC3)cc1)N(Cc1sc3ccccc3c1Cl)CC2 (stereo not given) — lower, -0.214
- O=C1OCC=C[C@H]2OC34C=CCN(c5ccc(Cl)cc5)C(=O)[C@H]3N(CCCO)C(=O)[C@@H]4[C@@H]12 (stereo not given in full) — lower, -0.277
- NC(=O)[C@@]1(CCS(=O)(=O)c2ccccc2)N=C(c2ccc(OCCCO)cc2)O[C@H]1c1ccccc1 — lower, -0.0645
- CC(=O)NCCCC[C@@H]1NC(=O)[C@@H]2C[C@H](C(=O)NCc3ccc(F)cc3)[C@H](c3ccc(O)cc3)N2C1=O — lower, -0.0994
- O=C1OCCC=C[C@H]2OC34C=CCN(c5ccc6ccccc6c5)C(=O)[C@H]3N(CCCCCCO)C(=O)[C@@H]4C12 (stereo not given in full) — lower, -0.546
- Cc1ccc(F)cc1S(=O)(=O)N[C@@H]1CCN(Cc2ccc(C(F)(F)F)cc2)C1 — lower, -0.283
- CC(C)NC(=O)[C@@]1(c2ccc([N+](=O)[O-])cc2)CC(=O)N(C(C)C)[C@@H]1c1ccc(CO)cc1 — lower, -0.256
- C=CCC(OC(C)=O)[C@@H]1[C@@H](N(Cc2ccc(-c3ccccc3)cc2)C(=O)c2ccc(C)cc2)c2cc(OCCCO)ccc2N1C(=O)c1ccc2ccccc2n1 (stereo not given in full) — higher, 0.154
- C=CCC(OC(C)=O)[C@@H]1[C@@H](N(Cc2cc3ccccc3o2)C(=O)c2ccc(C)cc2)c2cc(OCCCO)ccc2N1C(=O)c1ccc(-c2ccccc2)cc1 (stereo not given in full) — higher, 0.113
- COCCCNC(=O)[C@@]1(Sc2ccc(C)cc2)CC(=O)N(Cc2ccccc2)[C@@H]1c1ccc(CO)cc1 — lower, 0.0347
- COc1ccc(C(=O)Nc2cccc(CN3C(=O)[C@@]4(O[C@@H](CCn5cc([C@H](O)c6ccccc6)nn5)[C@H]([Si](C)(C)c5ccc(OC)cc5)[C@H]4C)c4ccccc43)c2)cc1 — the same, 0.0373
- CN1C(=O)C2C=CC(C(O)c3ccccc3)N(NC(=O)OC(C)(C)C)C2C1=O (stereo not given) — lower, -0.0645
- [N-]=[N+]=NCc1ccccc1C[C@]1(C(=O)NCc2ccccc2)COC(c2ccc(OCCCO)cc2)=N1 — lower, -0.166
- C=CC[C@@]1(C(=O)NCCN2CCOCC2)N=C(c2ccc(OCCCO)cc2)O[C@@H]1c1ccccc1CN=[N+]=[N-] — higher, 0.0989
- C=CCOC(=O)[C@@H]1[C@H]2C(=O)O[C@H](c3ccccc3)[C@H](c3ccccc3)N2[C@H](c2ccc(OCCOC(=O)[C@H]3C[C@H]4C(=O)N[C@@H](CCCC[N+](C)(C)C)C(=O)N4[C@H]3c3cccc(OCCO)c3)cc2)[C@@]12C(=O)Nc1ccc(I)cc12 — higher, 0.154
- COc1ccc([Si](C)(C)[C@H]2[C@H](CC(=O)N3Cc4ccccc4C[C@H]3CO)O[C@@]3(C(=O)N(Cc4cccc(I)c4)c4ccccc43)[C@@H]2C)cc1 — higher, 0.289
- C[n+]1ccc2ccc(O)cc2c1 — lower, -0.0994
- COc1ccc([Si](C)(C)[C@@H]2[C@@H](CCO)O[C@]3(C(=O)N(Cc4cccc(N5CCCCC5=O)c4)c4ccccc43)[C@H]2C)cc1 — lower, -0.0618
- Cc1ccc(N2C(=O)c3ccccc3[C@@H](C(=O)NC(C)C)[C@@H]2c2ccc(CO)cc2)nc1 — lower, -0.0994
